Results reported in PubChem BioAssay (NCI).
The panel holds about 83,000 compounds, 20% with a hit somewhere; the sample as a whole holds those more often.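 In brief: 96-well plates, 48 h treatment, single concentration, percent growth endpoint.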 Values without a mark were called inactive. Activity calls are given as the source filed them. The calls were made as follows: active = growth percent below 10; inactive = the rest.

Legend:
Assay in all cases: NCI-60 one-dose screen, 48 h (100 = growth as untreated, 0 = no growth, -100 = all killed)
Settings in all cases: 10 µM unless noted
NCI-H23 lung = system: NCI-H23 lung
NCI-H226 lung = system: NCI-H226 lung
NCI-H322M lung = system: NCI-H322M lung
HOP-62 NSCLC = system: HOP-62 NSCLC
HOP-92 NSCLC = system: HOP-92 NSCLC
NCI-H522 lung = system: NCI-H522 lung
A549/ATCC NSCLC = system: A549/ATCC NSCLC
786-0 renal = system: 786-0 renal
COLO 205 colon = system: COLO 205 colon
NCI-H460 lung = system: NCI-H460 lung

| SMILES | growth (NCI-H23 lung) | growth (NCI-H226 lung) | growth (NCI-H322M lung) | growth (HOP-62 NSCLC) | growth (HOP-92 NSCLC) | growth (NCI-H522 lung) | growth (A549/ATCC NSCLC) | growth (786-0 renal) | growth (COLO 205 colon) | growth (NCI-H460 lung) |
| --- | --- | --- | --- | --- | --- | --- | --- | --- | --- | --- |
| O=C(Cn1cc(CN2C(=O)c3ccc([N+](=O)[O-])cc3C2=O)nn1)Nc1ccc(F)cc1Cl | 98% | 101% | 100% | 109% | 79.7% | 93.1% | 99.1% | 93.9% | 110% |  |
| COc1ccc2c(C3=C(c4c[nH]c5ccccc45)C(=O)N(O)C3=O)coc2c1 | 93% | 74.9% | 96.8% | 84.7% | 96% | 68.4% | 96.6% | 93.8% | 99.2% |  |
| COc1cc2c3c(n(CCCNC4CCCCC4)c(=O)c2cc1OC)-c1cc2c(cc1C3=O)OCO2 | -51.7% (active) | 82.5% | -80.3% (active) | -78.9% (active) | 91.5% | -60.5% (active) | -87.5% (active) | -82.8% (active) | -79.2% (active) |  |
| Cc1csc(Nc2cccc(Nc3nc(C)cs3)c2)n1 | 58.4% | 85% | 96.2% | 98.8% | 52.2% | 73.3% | 88% | 94.5% | 87.2% |  |
| Cc1ccc(-c2cc3nc(C(Cl)Cl)nc(-c4ccccc4)n3n2)cc1 | 95.4% | 103% | 74.3% | 73.6% | 94.9% | 98.1% | 77.5% | 94.4% | 54.3% |  |
| CSc1ccc(/C(=N/N=C(N)N)c2ccccc2)cc1 | 29.2% | 50.6% | 50.9% | 49.3% | 34.4% |  | 27.4% | 31% | 0.455% (active) | 6.46% (active) |
| Cn1cc(-c2nn3c(=O)cc(-c4ccccc4)nc3s2)c2cc(F)ccc21 | 59.7% | 46.4% | 65.6% | 45% | -3.43% (active) | -37.4% (active) | 36.7% | 82.5% | 44.8% |  |
| CN1C(=O)N(C)C2Nn3c(s/c(=C\c4ccccn4)c3=O)=NC21 (stereo not drawn) | 108% | 103% | 103% | 100% | 107% | 92.3% | 103% | 104% | 110% |  |
| COc1ccc(/C=N/Nc2nc(Nc3ccccc3)nc(Nc3ccc(S(N)(=O)=O)cc3)n2)cc1 | 70.3% | 73.2% | 84.6% | 80.4% | 95.7% |  | 87.1% | 73.7% | 76.9% | 55.2% |
| O=C1C[C@@H](c2ccccc2)Oc2c(Cc3ccccc3O)c(O)c(Cc3cc(Cc4cc(Cc5ccccc5O)ccc4O)ccc3O)c(O)c21 | 94.7% | 86% | 110% | 97.4% | 78% | 107% | 101% | 100% | 111% |  |
| C=C1C(=O)O[C@@H]2C[C@@H](C)/C=C\C(=O)[C@](C)(OC(C)=O)C[C@H](OC(=O)/C(C)=C\C)[C@@H]12 | -13.9% (active) | -43.4% (active) | 88% | 74.6% | -35.6% (active) | -82.4% (active) | 72.9% | -62.8% (active) |  |  |
| O=C(Nc1cccc(Cl)c1)Nc1nc2ccc(-c3cccc4ccccc34)cc2s1 | 24.6% | 57.5% | 71.1% | 61% | -2.69% (active) |  | 36.9% | 82.5% | 49.7% | 34.1% |
| CC(=O)Nc1ccc(NC(=O)Nc2cccc(-c3nc(-c4ccc(NC(=O)c5cccnc5)cc4Cl)no3)c2)cc1C(F)(F)F | -63.3% (active) | -55.2% (active) | -34.2% (active) | -58.1% (active) | -65.6% (active) | -46.3% (active) | -1.13% (active) | -35.6% (active) | -53.1% (active) |  |
| COc1ccc(C(=O)n2cc(C=O)c3ccccc32)cc1 | 101% | 96.7% | 95.2% | 124% | 83.1% | 98.6% | 98.6% | 102% |  |  |
| O=C(COc1ccc(C2SCC(=O)N2c2ccccc2)cc1)c1ccccc1 (stereo not drawn) | 94% | 90% | 103% | 95.6% | 86.8% |  | 93.8% | 102% | 111% | 102% |
| COc1ccc(-c2nn(-c3ccccc3)cc2/C=C/C(=O)c2ccc(NC(=O)CCCCCCC(=O)NO)cc2)cc1 | 113% | 112% | 96.3% | 107% | 125% | 92.4% | 96% | 69.8% | 115% |  |
| C#C[C@]1(O)CC[C@H]2[C@@H]3CC=C4c5sc(Nc6cccc(C)n6)nc5CC[C@]4(C)[C@H]3CC[C@@]21C | 36.3% | 45% | 61.3% | 16.5% | 1.75% (active) | 44.7% | 30.7% | -70.7% (active) | 68.3% |  |
| COc1ccc(-c2cc(-c3cccc4ccccc34)n3c(n2)nc2ccccc23)cc1 | 62.2% | 49.1% | 73.5% | 26% | 38.4% |  | 29% | 36.5% | 74% | 13.5% |
| CC(C)=CCc1c2c(c(O)c3c1O[C@]14C(=C[C@@H]5C[C@H]1C(C)(C)O[C@@]4(C/C=C(/C)C(=O)O)C5=O)C3=O)CC(O)C(C)(C)O2 (stereo partly drawn) | -60.3% (active) | 18.4% | 11.6% | -19.3% (active) | -8.8% (active) | -53.9% (active) | -9.15% (active) | -39.6% (active) | -67% (active) |  |
| Cc1cc(NS(=O)(=O)c2ccc(-c3cnc(C4CC4)o3)cc2)ccc1I | 37.7% | 57.8% | 45.8% | 43.8% | 62.4% | 30.6% | 48.1% | 46.3% | 22.9% |  |
| C[C@@H]1C[C@H]2C(=O)OCC(NC(=O)[C@H](Cc3cc(F)cc(F)c3)NC(=O)Nc3ccc(Cl)cc3F)C(=O)N3CCC[C@H]3C(=O)N3CCCC[C@H]3C(=O)N[C@@H](C)C(=O)N2C1 (stereo partly drawn) | 37.9% | -4.62% (active) | 48.3% | 39.1% | 9.65% (active) |  | 25.1% | 33.6% | -9.71% (active) |  |
| CNC(=O)c1c(NC(=O)c2ccc(F)cc2F)sc2c1CCC(=O)C2 | 5.55% (active) | 15.7% | 33.3% | 16.3% | -34% (active) | -10.1% (active) | 13.1% | 24% | -74% (active) |  |
| CCN1CCN(c2cc(C(=O)Nc3nc4ccc(Oc5ccnc(C(=O)NC)c5)cc4s3)cc(C(F)(F)F)c2)CC1 | 89.6% | 90.8% | 95% | 104% | 91.1% | 78.7% | 86.5% | 70% |  |  |
| Cc1cc(Cl)cc(NS(=O)(=O)c2ccc(-c3cnc(C4CC4)o3)cc2)c1 | 35.7% | 60.5% | 46.7% | 41.7% | 66.5% | 17.9% | 31.8% | 49.4% | 2.78% (active) |  |
| CCOc1ccc2nc(NC(=O)Nc3ccccc3C)sc2c1 | 76.4% | 38.3% | 87% | 49% | 126% |  | 54.7% | 64.9% | 49.9% | 42.4% |
| O=C(NCCCNc1cc(-c2cn(-c3ccccc3)nc2-c2cccc(O)c2)ccn1)Nc1ccc(F)cc1 | 26.3% | 32.6% | 35.3% | 24% | -11.5% (active) |  | 29.2% | -39.4% (active) | -39.4% (active) | 21.4% |
| CC[C@H](C)[C@H]1NC(=O)[C@@H]([C@H](O)C(C)C)NC(=O)[C@@H](C)N(C)C(=O)[C@H](C)N(C)C(=O)[C@H](CC(C)C)NC(=O)[C@H](CC(C)C)N(C)C(=O)[C@H](C)N(C)C1=O | -2.85% (active) | -6.15% (active) | 5.75% (active) | -13.3% (active) | -3.54% (active) | 1.44% (active) | 0.788% (active) | 0.205% (active) | -8.56% (active) |  |
| COc1ccc(/C(C)=C(\c2ccc(Cl)cc2)c2ccc(OCCN)cc2)cc1 | 82.2% | 92% | 79.3% | 106% | 61.6% |  | 88.9% | 81.7% | 32.6% | 60.8% |
